Bioassay records deposited in PubChem BioAssay by several laboratories.
DYRK1A inh = blocks rat Dyrk1A kinase activity; inhibition, % at 12.5 µM; 310,000 tested, 0.43% active; ADP-Glo luminescence, NFATc1 peptide; AID 504441; in the data active = inhibition above about 50%;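 note: plate controls were vehicle with enzyme for no effect and no enzyme for full effect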
GC-B act = GC-B (human) receptor activation; HEK293-GC-B cells, CNP EC30, cGMP TR-FRET; 0% at EC30 CNP, 100% saturating CNP; P20594; AID 1920062; 370,000 tested, 0.11% active; activation, % at 10 µM;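 active = activation at 10 µM reaching about 35% in either raw or pattern-adjusted values, limit read from the data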
HSF-1 act = increases HSF-1 driven luciferase reporter signal; activation, % at 9 µM; NIH3T3-HGL HSF-1 luciferase reporter, MG132, 8 h; 100% = twice DMSO control signal; AID 504408; 300,000 tested, 1.7% active;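 active = mean replicate activation of at least 50% with a set share of replicates each reaching 50%; inconclusive = only one of those two conditions met; inactive = mean below 50% and too few replicates reaching it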;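 note: 0% = median of the neutral control wells and 100% = twice that signal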
NPR1 activator = GC-A (human) enzyme activation; AID 1671463; 370,000 tested, 0.14% active; HEK293 GC-A cells, cGMP TR-FRET, EC30 ANP; 0% at EC30 ANP, 100% saturating ANP; P16066; activation, % at 10 µM; in the data active = activation above about 40%
Target sequence (P16066 whole entry, looked up): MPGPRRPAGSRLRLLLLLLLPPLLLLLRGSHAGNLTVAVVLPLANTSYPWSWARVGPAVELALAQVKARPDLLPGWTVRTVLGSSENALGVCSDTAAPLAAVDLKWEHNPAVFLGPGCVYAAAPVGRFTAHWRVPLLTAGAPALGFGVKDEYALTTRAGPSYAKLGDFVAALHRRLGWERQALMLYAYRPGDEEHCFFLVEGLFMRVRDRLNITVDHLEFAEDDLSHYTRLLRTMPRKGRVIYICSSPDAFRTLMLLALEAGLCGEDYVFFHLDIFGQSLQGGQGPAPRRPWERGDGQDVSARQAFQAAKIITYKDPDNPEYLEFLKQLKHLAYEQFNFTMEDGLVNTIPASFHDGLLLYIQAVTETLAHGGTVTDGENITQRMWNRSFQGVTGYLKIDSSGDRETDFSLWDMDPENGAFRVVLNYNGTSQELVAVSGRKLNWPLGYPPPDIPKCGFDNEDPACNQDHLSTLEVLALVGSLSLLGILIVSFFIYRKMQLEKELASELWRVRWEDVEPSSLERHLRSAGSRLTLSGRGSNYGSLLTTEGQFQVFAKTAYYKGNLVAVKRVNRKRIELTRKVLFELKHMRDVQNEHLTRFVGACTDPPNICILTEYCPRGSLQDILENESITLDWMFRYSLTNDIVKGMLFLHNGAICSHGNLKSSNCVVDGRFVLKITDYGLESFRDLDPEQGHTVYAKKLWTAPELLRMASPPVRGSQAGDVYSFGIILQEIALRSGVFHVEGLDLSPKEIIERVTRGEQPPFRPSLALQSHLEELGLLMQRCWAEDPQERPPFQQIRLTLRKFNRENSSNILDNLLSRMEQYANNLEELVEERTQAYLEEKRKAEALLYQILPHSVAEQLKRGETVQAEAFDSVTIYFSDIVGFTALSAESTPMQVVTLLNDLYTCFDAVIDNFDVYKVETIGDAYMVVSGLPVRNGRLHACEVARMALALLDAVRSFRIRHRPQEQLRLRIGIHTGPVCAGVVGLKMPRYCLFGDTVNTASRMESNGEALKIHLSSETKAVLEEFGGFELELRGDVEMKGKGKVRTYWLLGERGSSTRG
aDG glyco act = increases alpha dystroglycan glycosylation. Pro5-aDG cells, alpha-DG glycosylation AlphaScreen (IIH6); 0% Pro5, 100% B10-LARGE cell signal. activation, % at 10 µM. 360,000 tested, 0.22% active;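 active = activation of at least 8% versus controls, or a plate z-score of at least 8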;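 note: Pro5 are CHO cells carrying HIG-tagged alpha-DG that lacks glycosylation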
HSF1 inh = HSF1 inhibition; NIH3T3-HGL HSE-luciferase, MG132-induced, luminescence 8 h; active compounds read low; activity change, negative = inhibition, % at 7.5 µM (by protocol); 300,000 tested, 0.77% active; AID 2098;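 active = more than half of replicate wells show activity change below -50%, luminescence cut by over half; inconclusive = some wells, but at most half, below -50%; inactive = no replicate well below -50%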;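 note: luciferase reports HSF-1 transcriptional activity via heat shock element; 0% = median of DMSO wells and -100% = zero luminescence signal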
The depositor's hits bear a star. Sampled rows, rich in hits. Any-hit rate of the full collection: about 2.5%.

What do the screens show for `Cc1nonc1C1CCCN1Cc1cn[nH]c1-c1ccc(-c2ccccc2)cc1` (stereo unspecified)?
DYRK1A inh: 15.4; GC-B act: -7.2; HSF-1 act: 61.9*; NPR1 activator: -2.8; aDG glyco act: 0.2; HSF1 inh: 48.5

How did COC(=O)[C@H](C(C)C)N(Cc1cn(Cc2ccc(C)cc2)nn1)S(=O)(=O)c1ccccc1Br do in these assays?
GC-B act: 5.3; NPR1 activator: 1.3

How did N#Cc1ccccc1OCc1nnc(-c2ccccc2Br)o1 do in these assays?
DYRK1A inh: 7.9; GC-B act: -5.3; HSF-1 act: 82.6*; NPR1 activator: -1.7; aDG glyco act: 0.0; HSF1 inh: 46.6

How did CC(=O)c1ccc(NC(=O)CCCN2C(=O)/C(=C/C(C)=C/c3ccccc3)SC2=S)cc1 do in these assays?
DYRK1A inh: 4.8; GC-B act: 0.9; HSF-1 act: 69.5*; NPR1 activator: -3.0; aDG glyco act: -0.4; HSF1 inh: 36.6

What do the screens show for `CS(=O)(=O)Nc1cccc(C2=NN(C(=O)CCCC(=O)O)C(c3cccs3)C2)c1` (stereo unspecified)?
DYRK1A inh: 4.8; GC-B act: 2.5; HSF-1 act: 63.5*; NPR1 activator: 3.9; aDG glyco act: 0.1; HSF1 inh: 18.3

Results for Cc1cc(NC(=O)Cn2cnc3sc(C)c(C)c3c2=O)no1 ?
GC-B act: -4.0; NPR1 activator: 1.7; aDG glyco act: 0.0

What do the screens show for `CCOC(=O)c1[nH]c(C)c(C(=O)Nc2ccc(F)cc2)c1C`?
DYRK1A inh: -3.6; GC-B act: -3.0; HSF-1 act: 56.8*; NPR1 activator: 1.2; aDG glyco act: 0.1; HSF1 inh: 25.4

How did C/C(=N\NC(=O)c1c(C)nc2ccccn12)c1ccc(C(C)(C)C)cc1 do in these assays?
DYRK1A inh: -4.4; GC-B act: -0.1; HSF-1 act: -62.5; NPR1 activator: -6.0; aDG glyco act: 0.8; HSF1 inh: -55.2*

Results for c1ccc2c(c1)ccc1[nH]c3c(c12)CCCC3 ?
DYRK1A inh: 9.8; GC-B act: 15.4; NPR1 activator: 23.8; aDG glyco act: -0.1

How did CCCCCCCCN1[C@@H](CC(=O)O)c2cc(C(F)(F)F)ccc2S1(=O)=O do in these assays?
DYRK1A inh: 1.9; GC-B act: 2.7; HSF-1 act: -0.8; NPR1 activator: 2.5; aDG glyco act: -0.2; HSF1 inh: -5.9

How did Cc1ccc(N=N/C(=C\O)C(=O)c2ccc(Cl)cc2)cc1 do in these assays?
DYRK1A inh: -5.3; GC-B act: -4.5; HSF-1 act: -63.7; NPR1 activator: 0.8; aDG glyco act: 0.6; HSF1 inh: -64.3*

Results for COc1ccc(/C=C/C(=O)c2cccc(-n3cnnn3)c2)cc1O ?
DYRK1A inh: -0.5; GC-B act: 2.8; HSF-1 act: 57.4*; NPR1 activator: 3.7; aDG glyco act: -0.1; HSF1 inh: 27.2

What do the screens show for `O=C(Nc1ccc2nsnc2c1)N1CCCCC1`?
DYRK1A inh: 5.7; GC-B act: -0.4; HSF-1 act: 0.3; NPR1 activator: -1.1; aDG glyco act: 0.4; HSF1 inh: -1.6

How did CCCc1ccc2oc(C(=O)N3CCN(c4cnccn4)CC3)c(C)c2c1 do in these assays?
DYRK1A inh: 4.5; GC-B act: -5.7; HSF-1 act: 25.7; NPR1 activator: -3.5; aDG glyco act: -0.2; HSF1 inh: 2.0

How did O=C(/C=C/Nc1ccccc1F)c1cccs1 do in these assays?
DYRK1A inh: -0.6; GC-B act: -2.9; HSF-1 act: inconclusive; NPR1 activator: 3.7; aDG glyco act: 0.0; HSF1 inh: 19.6

What do the screens show for `CC1CCN(C(=O)Nc2ccc3nsnc3c2)CC1`?
GC-B act: 0.3; HSF-1 act: 56.7*; NPR1 activator: 6.1; aDG glyco act: 0.2; HSF1 inh: 23.5

How did Cc1ccc2oc(=O)c3cnn(CC(=O)NC4CCC(C)CC4)c3c2c1 (stereo unspecified) do in these assays?
DYRK1A inh: 1.4; GC-B act: -3.6; HSF-1 act: -4.8; NPR1 activator: -5.3; aDG glyco act: 0.2; HSF1 inh: -8.5

What do the screens show for `COc1ccc(CCNC(=O)c2cc(COc3c(C)cccc3C)on2)c(OC)c1`?
DYRK1A inh: -0.6; GC-B act: 3.5; HSF-1 act: 56.0*; NPR1 activator: 0.2; aDG glyco act: -0.4; HSF1 inh: 18.2

Results for Cc1ccccc1CC1(CO)CCCN(C(=O)c2ccccc2Cl)C1 (stereo unspecified) ?
DYRK1A inh: 2.4; GC-B act: 1.5; HSF-1 act: 54.7*; NPR1 activator: 1.7; aDG glyco act: 0.7; HSF1 inh: 12.1

Results for NC(=O)CN1CCN(c2cccc(Cl)c2)CC1 ?
DYRK1A inh: -0.3; GC-B act: 2.0; HSF-1 act: -0.3; NPR1 activator: -0.7; aDG glyco act: 0.0; HSF1 inh: -5.6

Results for O=C(NCN1C(=O)C2C3C=CC(C3)C2C1=O)OC1CCCCC1 (stereo unspecified) ?
DYRK1A inh: 1.7; GC-B act: -4.0; HSF-1 act: -7.3; NPR1 activator: 1.9; aDG glyco act: 0.1; HSF1 inh: -1.6

How did N/C(=N\OC(=O)COc1ccc(Br)cc1Cl)c1cccnc1 do in these assays?
DYRK1A inh: -2.8; GC-B act: -1.3; HSF-1 act: 60.0*; NPR1 activator: 14.6; aDG glyco act: 0.1; HSF1 inh: 31.3

Results for COc1cc2c(cc1O)CCN(C(=O)CSc1nncn1C)[C@@H]2C ?
GC-B act: -3.2; NPR1 activator: -1.5; aDG glyco act: 0.0

How did O=C(Cc1ccc2c(c1)CCCC2)Nc1ccc2ccccc2c1 do in these assays?
DYRK1A inh: -5.8; GC-B act: -0.3; HSF-1 act: 56.7*; NPR1 activator: -3.9; aDG glyco act: -0.1; HSF1 inh: 13.0

What do the screens show for `CCC1C(=NO)C(CC)C(c2ccccc2)NC1c1ccccc1` (stereo unspecified)?
GC-B act: -6.1; HSF-1 act: 59.3*; NPR1 activator: -8.1; aDG glyco act: 0.8; HSF1 inh: 12.0

What do the screens show for `COc1ccc(CNC(=O)C(C)OC(=O)CN2C(=O)COc3ccccc32)cc1` (stereo unspecified)?
DYRK1A inh: 2.1; GC-B act: -1.6; HSF-1 act: -1.2; NPR1 activator: 4.1; aDG glyco act: -0.2; HSF1 inh: 0.6

What do the screens show for `COc1ccc(C(=O)C(=O)N2CCN(C(=O)c3cc(C(F)(F)F)cc(C(F)(F)F)c3)CC2)cc1OC`?
GC-B act: -0.3; NPR1 activator: 1.8

How did CC1(C)COC(/C=C/c2ccc([N+](=O)[O-])cc2)=N1 do in these assays?
DYRK1A inh: -3.5; GC-B act: 1.4; HSF-1 act: 118.1*; NPR1 activator: -0.4; aDG glyco act: 3.8; HSF1 inh: 77.9
